# PubChem BioAssay (NCI)
# Compounds without any hit were thinned out: in the full panel of roughly 79,000, 15% have a hit. Unmarked numbers belong to inactive results. Activity calls are given as the source filed them. No stated cut-off is given here; in the data, active means growth inhibition above about 70%; inactive means the rest.
# Assay: NCI Yeast Anticancer Drug Screen. Data for the wt1 strain (AID 149);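 further: 0% = growth of vehicle-treated wt1 cultures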
# Details: S. cerevisiae wt1 strain (SPY 50644) growth inhibition; at 100.0 µM; active compounds read high
# In short: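 The wt1 strain was treated with compounds, and growth was compared with vehicle-treated cultures to give inhibition.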
row,Structure (SMILES),growth inhibition
1,Clc1cccc(C(Nc2nncs2)Nc2nncs2)c1Cl,34%
2,O=C(OCC=C1CCCC1)c1cc([N+](=O)[O-])cc([N+](=O)[O-])c1,98% (active)
3,O=C(Nc1ccccc1)C(=O)C(C(=O)c1ccccc1)C(c1ccccc1)c1ccccc1 (stereo unspecified),28%
4,N#CN1C2CCC1CC(=O)C2,-35%
5,COc1ccccc1C(=O)OCC1CCCN2CCCCC12 (stereo unspecified),98% (active)
6,CCNc1nnc(CSc2nc(-c3ccccc3)c(-c3ccccc3)[nH]2)s1,77% (active)
7,O=C1c2ccccc2-c2n[nH]c3cccc1c23,11%

# Assay: NCI Yeast Anticancer Drug Screen. Data for the rad50EPP+ strain (AID 151);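 further: 0% = growth of vehicle-treated control cultures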
# Details: S. cerevisiae rad50 mutant strain, at 1.2 µM, active compounds read high
# In short: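 Compounds were applied to the rad50EPP+ yeast strain, which bears a defined DNA repair alteration, and growth inhibition was determined relative to vehicle-treated cultures.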
row,Structure (SMILES),growth inhibition [%]
1,CCC/C(Cl)=N\OC(=O)Nc1cccc(C(F)(F)F)c1,27
2,[O-][n+]1c2ccc(O)cc2nc2ccc(Cl)cc21,5
3,Clc1ccccc1C1OC1c1ccccc1Cl (stereo unspecified),-86
4,c1ccc2c(c1)c1ncccc1c1nccnc21,15
5,CC(=O)Nc1ccc2c(c1)C(=Nc1ccc(C(=O)O)cc1)c1ccccc1-2,0
6,COc1ccc(OC)c2cc3ccccc3cc12,-13
7,COc1cc(C2c3cc4c(cc3OC(NNc3ccccc3)C2C)OCO4)cc(OC)c1OC (stereo unspecified),39
8,O=C1c2cc([N+](=O)[O-])ccc2-c2cccc(F)c21,9
9,CCCCCCCCCCCC(=O)N(C)C,5
10,CCCCCCCCCCCC1=C(O)C(=O)C=C(O)C1=O,-5
11,Cc1ccc(CSC(N)=Nc2ccccc2)cc1C,4
12,CCCCCCCCCCC1CCC(=O)O1 (stereo unspecified),-2
13,O=[N+]([O-])c1cc(CCl)ccc1CCl,16
14,Nc1ccc2c(c1)C(=O)c1cccc(N)c1C2=O,9
15,CCCCCCCCCCNC(=O)OCC,1
16,CC1=C(C)Cc2c(O)ccc(O)c2C1,20
17,COc1ccc2c(c1)C(=O)c1ccccc1C2,3
18,CCC(=O)OCCn1c2nc(=O)[nH]c(=O)c-2nc2cc(C)c(C)cc21,-1
19,O=C(OCCN1CCCCCC1)C(c1ccsc1)C1CCCCC1 (stereo unspecified),-1
20,Oc1c(Br)cc(Br)cc1C1CCCCC1,9

row,Structure (SMILES),growth inhibition [%]
1,CC1(C)[C@@H]2CC[C@]1(C)[C@H](OC(=O)CSC#N)C2,-1
2,S=C(N/N=C(/c1ccccc1)c1ccccn1)N1CCCCCC1,5
3,Cc1ccc2[nH]c3c(C)c4cc[n+](C)cc4c(C)c3c2c1,35
4,CNC(=O)OCc1c(COC(=O)NC)c(-c2ccc(-c3ccccc3)cc2)n(C)c1C,-33
5,COc1ccccc1/C=C1\Sc2scc(-c3cccc([N+](=O)[O-])c3)[n+]2C1=O,11
6,O=[N+]([O-])c1ccc2c(c1)C(N1CCN(CCO)CC1)Cc1ccc(F)cc1S2 (stereo unspecified),-2
7,Cc1ccc(CCC2=CCCc3c2ccc2ccccc32)cc1,-3
8,O=[N+]([O-])c1cccc2nccc(NCCCO)c12,14
9,Cc1ccc(-n2cc(-c3ccc(Cl)cc3)c(C#N)c2N)cc1,-1
10,Cc1ccc(S/N=C\c2ccccc2O)cc1,4
11,O=C(O)C1OC1(c1cccc(Cl)c1)c1ccccc1Cl (stereo unspecified),0
12,NC(=S)N/N=C\c1nccc2ccccc12,1
13,Clc1cccc(C(Nc2nncs2)Nc2nncs2)c1Cl,-1
14,O=C(OCC=C1CCCC1)c1cc([N+](=O)[O-])cc([N+](=O)[O-])c1,3
15,O=C(Nc1ccccc1)C(=O)C(C(=O)c1ccccc1)C(c1ccccc1)c1ccccc1 (stereo unspecified),0
16,N#CN1C2CCC1CC(=O)C2,-25
17,COc1ccccc1C(=O)OCC1CCCN2CCCCC12 (stereo unspecified),4
18,CCNc1nnc(CSc2nc(-c3ccccc3)c(-c3ccccc3)[nH]2)s1,9
19,O=C1c2ccccc2-c2n[nH]c3cccc1c23,7
